The record followed here is PubChem BioAssay (NCI).

This is part of a sample that, as a whole, favours compounds with a hit. Of some 83,000 tested, about 20% had one in any assay.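 Cell lines were cultured in 96-well plates, exposed to a single compound concentration, and assessed for percent growth 48 hours later.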 The source made the active and inactive calls. Rule for the calls: active = growth percent below 10; inactive = the rest.

For the first experiment, the system named is EKVX NSCLC. The experiment is described as follows: NCI-60 one-dose screen, 48 h (100 = growth as untreated, 0 = no growth, -100 = all killed). Particulars: 10 µM.
For the compound `CCc1ccc(-c2ccc(-n3nc(C)c4c(N)nc(Cc5ccccc5)nc43)cc2)cc1`, the growth is 83.8% (inactive).
Same read-out and setting: the result for `O=C(Nc1ccc(F)cc1)c1cc2ccccc2cc1O` reads 87.2% (inactive); that for `Nc1nccc(OCCO)n1`, 97.8% (inactive).
Same read-out and setting: next, `O=C(CCCCNC(=O)c1nc(-c2ccccc2)n(-c2ccccc2)n1)NO`: 80.7% (inactive); `COc1cc(-c2nn(-c3ccc(NC(=O)NCCNS(=O)(=O)c4ccc(F)cc4)cc3)cc2-c2ccncc2)ccc1Cl`: 33% (inactive); `O=C(Nc1ccc2c(O)cc(S(=O)(=O)O)cc2c1)c1ccc([N+](=O)[O-])cc1`: 93.7% (inactive).
The same measure, in the same setting: next, `COC(=O)C1(O)NC(=C(C#N)C#N)C(C#N)=C1C(=O)c1ccc(OC)c(OC)c1` (stereo not given): 113% (inactive).
On to `C=CCn1c(SCC(=O)Nc2ccc(C(=O)/C=C/c3ccc(OC)cc3)cc2)nnc1-c1ccc(OC)c(OC)c1`, for which the growth is 107% (inactive).
Same read-out and setting: the result for `COc1cc(NC(=O)Nc2cnc(Nc3ccc(N4CCOCC4)cc3)nc2Oc2cccc(OC)c2)cc(OC)c1` reads 66.5% (inactive); that for `O=C(CCl)Nc1ccc(Cc2ccc(NC(=O)CCl)cc2)cc1`, -3.32% (active); that for `Cc1cc(SCc2ccccc2)nc(N)n1`, 96.7% (inactive).
Consider `Cc1nn(-c2ccc(-c3ccc(OC(F)(F)F)cc3)cc2)c2nc(Cc3ccccc3)nc(N)c12`, for which the growth was 72.3% (inactive).
Still for that read-out and setting: next, `O=C(Nc1nc(-c2ccccc2)nc2c1sc(=S)n2-c1ccccc1)C(F)(F)F`: 97.2% (inactive); `S=c1cnc2ccccc2[nH]1`: 107% (inactive); `O=C(CSc1nnc(-c2ccc(Cl)cc2)o1)Nc1ccc(C(=O)/C=C/c2ccc(Cl)cc2)cc1`: 129% (inactive).
On the same count and under the same terms, next, `CN(C)CCN(Cc1ccccc1)c1ccc2ccccc2n1`: 109% (inactive).
Still for that read-out and setting: the result for `CCN(CC)CCOc1cccc2c1C(=O)c1cccc(OCCN(CC)CC)c1C2=O` reads 53.6% (inactive).
As to `O=C(NCCCNS(=O)(=O)c1ccc(Cl)cc1)Nc1ccc(-n2cc(-c3ccncc3)c(-c3ccc(Cl)c(O)c3)n2)cc1`, the growth is 61.7% (inactive).
For the compound `C1CN(CC2CCC(CN3CCOCC3)O2)CCO1` (stereo not given), the growth is 100% (inactive).
Same read-out and setting: next, `NC(N)=N/N=C(\c1ccccc1)C(O)c1ccccc1` (stereo not given): 103% (inactive).
On to `N#CC1=C(N)Oc2cc(N)ccc2C1c1cccnc1` (stereo not given), for which the growth is 96.5% (inactive).
The same measure, in the same setting: the result for `CCOC(=O)c1cc(C(=O)c2cc(OC)cc(OC)c2)n2nc(C)ccc12` reads 75.5% (inactive).
As to `COc1cc(C)ccc1Oc1nc(Nc2ccc(N3CCOCC3)cc2)ncc1NC(=O)Nc1cc(C(F)(F)F)cc(C(F)(F)F)c1`, the growth was 80.7% (inactive).
Still for that read-out and setting: next, `COc1ccc(/C=C2\CCCC3C2=Nc2ccccc2NC3c2ccc(OC)cc2)cc1` (stereo not given): 87.5% (inactive); `CCN(CC)CC(=O)N(CC)c1ccc(C)c(Cl)c1`: 105% (inactive); `O=C(CC(CC(=O)c1ccccc1)c1ccccc1O)c1ccccc1`: 95% (inactive).
On the same count and under the same terms, next, `C=C(C)[C@@H]1CC[C@]2(COCCC#N)CC[C@]3(C)[C@H](CC[C@@H]4[C@@]5(C)Cc6c([nH]c7ccccc67)C(C)(C)[C@@H]5CC[C@]43C)[C@@H]12`: 116% (inactive); `Fc1ccc2[nH]cc(-c3nc(-c4ccsc4)cs3)c2c1`: 57.1% (inactive); `COc1cc(-c2nn(-c3cccc(NC(=O)CCN4CCN(Cc5ccccc5)CC4)c3)cc2-c2ccncc2)ccc1Cl`: 48.2% (inactive).
For the compound `Cc1cc(=O)n2nnc3cc(Cl)c(Cl)cc3n12`, the growth is 92.6% (inactive).
Still for that read-out and setting: the result for `O=C(/C=C/C=C/c1c(C2CC2)nc2ccccc2c1-c1ccc(F)cc1)c1cccs1` reads 49.3% (inactive).
Still for that read-out and setting: next, `CC(=O)[C@H]1CC[C@]2(C)[C@@H]1CC[C@@H]1[C@@]3(C)CC(CCC#N)(CCC#N)C(=O)C(C)(C)[C@@H]3CC[C@]12C`: 91.8% (inactive); `CCNCC(=O)Nc1ccc(C(=O)OCC)cc1`: 104% (inactive).
The same measure, in the same setting: next, `S=C(NCc1ccccc1)NCc1ccccc1`: 102% (inactive); `NNC(=O)Oc1c(Cl)cc(Cl)cc1[N+](=O)[O-]`: 105% (inactive); `CN1CCN(CCC(=O)Nc2cccc(-n3cc(-c4ccncc4)c(-c4ccc(Cl)c(O)c4)n3)c2)CC1`: 74.1% (inactive).
As to `O=S(=O)(O)c1cccc(Nc2ccc3ccccc3c2)c1`, the growth is 105% (inactive).
For the compound `CCN(CC)CCOc1ccc2c(c1O)C(=O)c1ccccc1C2=O`, the growth is 100% (inactive).
The same measure, in the same setting: the result for `S=C(SSC(=S)N(c1ccccc1)c1ccccc1)N(c1ccccc1)c1ccccc1` reads 118% (inactive).
On the same count and under the same terms, next, `CN1CCN(CC(=O)Nc2cccc(-n3cc(-c4ccncc4)c(-c4ccc(Cl)c(O)c4)n3)c2)CC1`: 63.6% (inactive).

Another experiment concerns SN12C renal. Described as above. Conditions: 10 µM.
Consider `CCc1ccc(-c2ccc(-n3nc(C)c4c(N)nc(Cc5ccccc5)nc43)cc2)cc1`, for which the growth was 71.1% (inactive).
Still for that read-out and setting: the result for `O=C(Nc1ccc(F)cc1)c1cc2ccccc2cc1O` reads 79.1% (inactive).
Take `Nc1nccc(OCCO)n1`: the growth was 107% (inactive).
For the compound `O=C(CCCCNC(=O)c1nc(-c2ccccc2)n(-c2ccccc2)n1)NO`, the growth was 77.9% (inactive).
As to `COc1cc(-c2nn(-c3ccc(NC(=O)NCCNS(=O)(=O)c4ccc(F)cc4)cc3)cc2-c2ccncc2)ccc1Cl`, the growth is 39.9% (inactive).
Regarding `O=C(Nc1ccc2c(O)cc(S(=O)(=O)O)cc2c1)c1ccc([N+](=O)[O-])cc1`, the growth is 98.8% (inactive).
Same read-out and setting: next, `COC(=O)C1(O)NC(=C(C#N)C#N)C(C#N)=C1C(=O)c1ccc(OC)c(OC)c1` (stereo not given): 96.7% (inactive); `C=CCn1c(SCC(=O)Nc2ccc(C(=O)/C=C/c3ccc(OC)cc3)cc2)nnc1-c1ccc(OC)c(OC)c1`: 73.1% (inactive).
For the compound `COc1cc(NC(=O)Nc2cnc(Nc3ccc(N4CCOCC4)cc3)nc2Oc2cccc(OC)c2)cc(OC)c1`, the growth was 43.3% (inactive).
Still for that read-out and setting: the result for `O=C(CCl)Nc1ccc(Cc2ccc(NC(=O)CCl)cc2)cc1` reads 31.6% (inactive); that for `Cc1cc(SCc2ccccc2)nc(N)n1`, 92.5% (inactive); that for `Cc1nn(-c2ccc(-c3ccc(OC(F)(F)F)cc3)cc2)c2nc(Cc3ccccc3)nc(N)c12`, 62.8% (inactive).
On to `O=C(Nc1nc(-c2ccccc2)nc2c1sc(=S)n2-c1ccccc1)C(F)(F)F`, for which the growth was 95.3% (inactive).
For `S=c1cnc2ccccc2[nH]1`, the growth was 104% (inactive).
Still for that read-out and setting: the result for `O=C(CSc1nnc(-c2ccc(Cl)cc2)o1)Nc1ccc(C(=O)/C=C/c2ccc(Cl)cc2)cc1` reads 95.9% (inactive); that for `CN(C)CCN(Cc1ccccc1)c1ccc2ccccc2n1`, 93.8% (inactive); that for `CCN(CC)CCOc1cccc2c1C(=O)c1cccc(OCCN(CC)CC)c1C2=O`, 27.5% (inactive).
Same read-out and setting: the result for `O=C(NCCCNS(=O)(=O)c1ccc(Cl)cc1)Nc1ccc(-n2cc(-c3ccncc3)c(-c3ccc(Cl)c(O)c3)n2)cc1` reads 46.1% (inactive); that for `C1CN(CC2CCC(CN3CCOCC3)O2)CCO1` (stereo not given), 106% (inactive).
`NC(N)=N/N=C(\c1ccccc1)C(O)c1ccccc1` (stereo not given): the growth is 99.6% (inactive).
Still for that read-out and setting: the result for `N#CC1=C(N)Oc2cc(N)ccc2C1c1cccnc1` (stereo not given) reads 98.5% (inactive); that for `CCOC(=O)c1cc(C(=O)c2cc(OC)cc(OC)c2)n2nc(C)ccc12`, 58.1% (inactive).
With `COc1cc(C)ccc1Oc1nc(Nc2ccc(N3CCOCC3)cc2)ncc1NC(=O)Nc1cc(C(F)(F)F)cc(C(F)(F)F)c1`, the growth is 58.1% (inactive).
On the same count and under the same terms, the result for `COc1ccc(/C=C2\CCCC3C2=Nc2ccccc2NC3c2ccc(OC)cc2)cc1` (stereo not given) reads 85.5% (inactive); that for `CCN(CC)CC(=O)N(CC)c1ccc(C)c(Cl)c1`, 101% (inactive).
On the same count and under the same terms, next, `O=C(CC(CC(=O)c1ccccc1)c1ccccc1O)c1ccccc1`: 96.2% (inactive); `C=C(C)[C@@H]1CC[C@]2(COCCC#N)CC[C@]3(C)[C@H](CC[C@@H]4[C@@]5(C)Cc6c([nH]c7ccccc67)C(C)(C)[C@@H]5CC[C@]43C)[C@@H]12`: 98.7% (inactive); `Fc1ccc2[nH]cc(-c3nc(-c4ccsc4)cs3)c2c1`: 92.5% (inactive).
The same measure, in the same setting: the result for `COc1cc(-c2nn(-c3cccc(NC(=O)CCN4CCN(Cc5ccccc5)CC4)c3)cc2-c2ccncc2)ccc1Cl` reads 41.7% (inactive).
As for `Cc1cc(=O)n2nnc3cc(Cl)c(Cl)cc3n12`, the growth was 107% (inactive).
Consider `O=C(/C=C/C=C/c1c(C2CC2)nc2ccccc2c1-c1ccc(F)cc1)c1cccs1`, for which the growth is 38.1% (inactive).
Same read-out and setting: next, `CC(=O)[C@H]1CC[C@]2(C)[C@@H]1CC[C@@H]1[C@@]3(C)CC(CCC#N)(CCC#N)C(=O)C(C)(C)[C@@H]3CC[C@]12C`: 91.8% (inactive); `CCNCC(=O)Nc1ccc(C(=O)OCC)cc1`: 98.6% (inactive); `S=C(NCc1ccccc1)NCc1ccccc1`: 96.3% (inactive).
As to `NNC(=O)Oc1c(Cl)cc(Cl)cc1[N+](=O)[O-]`, the growth was 111% (inactive).
On to `CN1CCN(CCC(=O)Nc2cccc(-n3cc(-c4ccncc4)c(-c4ccc(Cl)c(O)c4)n3)c2)CC1`, for which the growth is 61.8% (inactive).
Consider `O=S(=O)(O)c1cccc(Nc2ccc3ccccc3c2)c1`, for which the growth is 92.5% (inactive).
In the case of `CCN(CC)CCOc1ccc2c(c1O)C(=O)c1ccccc1C2=O`, the growth is 76.2% (inactive).
`S=C(SSC(=S)N(c1ccccc1)c1ccccc1)N(c1ccccc1)c1ccccc1`: the growth is 94.5% (inactive).
On the same count and under the same terms, the result for `CN1CCN(CC(=O)Nc2cccc(-n3cc(-c4ccncc4)c(-c4ccc(Cl)c(O)c4)n3)c2)CC1` reads 64.9% (inactive).
